GDH-TPI counter-1: GDH-TPI coupled enzyme inhibition counter-screen | inhibition, % at 4.8 µM | 1.2% of 360,000 active | GDH-TPI coupled enzyme counterscreen, NADH absorbance; in the data active = inhibition above about 30%;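 note: 0% = DMSO wells and 100% = wells lacking the enzyme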
UGM FP inh: Mtb UDP-galactopyranose mutase inhibition. P9WIQ1. purified UGM, fluorescence polarization probe displacement. inhibition, % at 10 µM. 0.06% of 320,000 active. AID 504406; in the data active = inhibition above about 10%, passing the limit was not always enough; inconclusive = no clear call, values can overlap the other calls
Rv3671c protease: inhibits the M. tuberculosis serine protease Rv3671c | P9WHR9 | inhibition, % at 5.96 µM | 0.048% of 320,000 active | AID 2606; in the data active = inhibition above about 38%;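 note: extracellular domain of Rv3671c used as enzyme; 0% = enzyme with DMSO and 100% = no enzyme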
Mtb betalactam: beta-lactam sensitization of Mtb H37Rv. M. tuberculosis H37Rv growth with meropenem, percent inhibition. inhibition, % at 25 µM. 0.27% of 330,000 active. AID 434955;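 note: growth measured after seven days incubation then overnight dye step; 0% = bacteria only wells and 100% = bacteria with antibiotic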
FBA Mtb inh: inhibits M. tuberculosis FBA enzyme; P9WQA3; purified M. tuberculosis FBA, fluorescence read-out; inhibition, % at 1 µM; 2.3% of 360,000 active; AID 588726; in the data active = inhibition above about 27%;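 note: 0% = vehicle and 100% = reference inhibitor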
RecA intein inh: inhibitors of M. tuberculosis RecA intein splicing | P9WHJ3 | cell-free RecA intein splicing, fluorescence | inhibition, % (no concentration beside the values) | 0.75% of 290,000 active; in the data active = inhibition above about 30%; inconclusive = no clear call, values can overlap the other calls;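 note: 0% = vehicle wells and 100% = reference inhibitor control wells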
Target sequence (P9WHJ3 whole entry, looked up): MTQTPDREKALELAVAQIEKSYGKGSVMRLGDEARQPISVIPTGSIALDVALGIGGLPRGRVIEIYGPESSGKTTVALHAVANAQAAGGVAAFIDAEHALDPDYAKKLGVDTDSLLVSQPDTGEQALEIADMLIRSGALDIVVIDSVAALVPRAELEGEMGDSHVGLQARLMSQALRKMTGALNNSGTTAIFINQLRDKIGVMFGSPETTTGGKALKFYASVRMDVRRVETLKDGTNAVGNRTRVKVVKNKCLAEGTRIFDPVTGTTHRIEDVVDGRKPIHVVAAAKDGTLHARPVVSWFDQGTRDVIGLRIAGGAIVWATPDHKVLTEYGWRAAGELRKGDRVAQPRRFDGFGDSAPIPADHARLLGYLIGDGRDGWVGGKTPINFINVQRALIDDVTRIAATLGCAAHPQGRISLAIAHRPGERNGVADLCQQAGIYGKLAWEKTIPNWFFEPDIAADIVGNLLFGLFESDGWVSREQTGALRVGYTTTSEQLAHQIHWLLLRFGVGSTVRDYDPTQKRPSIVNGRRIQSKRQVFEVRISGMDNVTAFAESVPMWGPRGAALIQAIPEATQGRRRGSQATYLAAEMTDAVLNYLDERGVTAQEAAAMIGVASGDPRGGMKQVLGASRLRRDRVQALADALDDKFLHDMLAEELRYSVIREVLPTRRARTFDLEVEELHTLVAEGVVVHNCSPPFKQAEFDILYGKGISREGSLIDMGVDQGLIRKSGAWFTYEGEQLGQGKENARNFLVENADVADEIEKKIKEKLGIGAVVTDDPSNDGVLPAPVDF
Mtb FBA inh conf: confirmation of M. tuberculosis fructose-bisphosphate aldolase inhibitors; shares compounds with FBA Mtb inh; purified M. tuberculosis FBA, fluorescence read-out; inhibition, % at 1 µM; 78% of 5,600 active; in the data active = inhibition above about 27%;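 note: 0% = vehicle wells and 100% = reference inhibitor wells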
GDH-TPI counter-2: counter-screen for M. tuberculosis FBA inhibitors: GDH-TPI coupled enzyme inhibition; 81% of 5,600 active; GDH-TPI coupled enzyme counterscreen, fluorescence; inhibition, % at 1 µM; AID 652141; shares compounds with FBA Mtb inh; in the data active = inhibition above about 10%
GDH-TPI dose: inhibits GDH-TPI coupling enzymes in dose response; IC50, µM; shares compounds with FBA Mtb inh; GDH-TPI coupled enzyme assay, fluorescence, artifact counterscreen; AID 652145; 79% of 170 active
Starred values were filed as active, the others as inactive; u = inconclusive; x = no result shown; + = active, no number. This is a sample that favours compounds with a hit; in the whole collection about 4% have one here. Unless noted, the rule behind the calls is not given here.

SMILES | GDH-TPI counter-1 | UGM FP inh | Rv3671c protease | Mtb betalactam | FBA Mtb inh | RecA intein inh | Mtb FBA inh conf | GDH-TPI counter-2 | others
CN(CC(=O)Nc1ccc(F)cc1)C(=O)CSc1nncs1 | 11.0 | -1.6 | -4.6 | -6.4 | 3.6 | 0.4 | x | x
O=C(NCc1ccco1)c1cc2nc(-c3ccc4c(c3)OCO4)cc(C(F)(F)F)n2n1 | 21.4 | -2.0 | -14.4 | -3.3 | 0.0 | -15.7 | x | x
COCCN(C(=O)COC(=O)c1ccccc1NCc1ccco1)c1c(N)n(Cc2ccccc2)c(=O)[nH]c1=O | 10.8 | 2.3 | 1.4 | -5.8 | 81.2* | -0.4 | 150.9* | 117.7*
O=C(Nc1ccon1)c1cnc2sccn2c1=O | 31.4* | -1.4 | -6.3 | -2.2 | 28.1* | 6.0 | 14.8 | 8.5 | GDH-TPI dose=>10
COc1ccc(Br)c(Cn2c(C)c(C(=O)NCc3ccc4c(c3)OCCO4)sc2=O)c1 | 3.4 | x | x | x | 0.3 | x | x | x
O=c1nc(-c2ccccc2Cl)c2cc(F)ccc2[nH]1 | 5.1 | -3.1 | 1.4 | 0.9 | 53.1* | -8.3 | 52.6* | 46.2*
Cc1ccc(-c2nc(SCC(=O)N(C)c3c(N)n(Cc4ccccc4)c(=O)[nH]c3=O)n[nH]2)cc1 | -2.8 | -2.4 | 3.7 | 0.9 | -1.9 | 1.8 | x | x
CCc1noc(C)c1C(=O)Nc1cc(Cl)ccc1N1CCOCC1 | -3.6 | -2.0 | -2.3 | 2.5 | 0.7 | 1.4 | x | x
O=C(c1ccccc1)C(Nc1cccc([N+](=O)[O-])c1)c1ccccc1 (centres undefined) | -14.5 | x | x | x | -1.5 | x | x | x
Cc1cc(OC(C)C(=O)NCCCn2ccnc2)c2c(C)cc(=O)oc2c1 (centres undefined) | -0.4 | -1.2 | -4.7 | 1.1 | 95.9* | -2.2 | + | +
O=c1nc2n(CCO)c3ccccc3cc-2c(=O)[nH]1 | 16.1 | x | x | x | 96.0* | x | 76.9* | 56.0*
CCCn1c(-c2ccc(OC)cc2)nc2nc3ccccc3nc21 | 43.1* | 2.6 | -10.4 | -10.0 | 42.2* | -14.5 | 97.7* | 79.2*
O=C(C1CCN(CCc2ccccc2)CC1)N1CCOCC1 | 12.8 | x | x | x | 2.7 | x | x | x
CCc1nc2ccc(C(=O)NCc3cccs3)cn2c1N(C)Cc1nccs1 | 0.0 | x | x | x | -1.5 | x | x | x
O=C(O)CCC(=O)Nc1nc2nccc(-c3ccccc3)n2n1 | 11.7 | 0.2 | -1.8 | -4.3 | 45.3* | -0.4 | + | 181.4*
O=C(OCCc1cc2ccccc2c(=O)o1)c1cccc(Br)c1 | 7.6 | -0.2 | -12.7 | 6.9 | 3.9 | x | x | x
COc1ccccc1[C@H]1C(c2cccc(C)c2)=NN(c2ccccc2)[C@@H]1CO | 20.0 | x | x | x | 44.1* | x | 108.5* | 114.3*
Cc1ccn2cc(-c3cccc(NC(=O)CCC(=O)O)c3)nc2c1 | 7.5 | -1.4 | -3.2 | -10.4 | 44.0* | -3.5 | 44.7* | 33.6*
O=[N+]([O-])c1ccc(N2CCCC2)c([N+](=O)[O-])c1 | 7.1 | x | x | x | 29.1* | x | 181.9* | 123.3*
COC1(OC)N=C(N)C2(C#N)C(c3cccc(Oc4ccccc4)c3)C12C#N (centres undefined) | 0.6 | 0.1 | -4.8 | -11.6 | -4.0 | 4.5 | x | x
O=C(N/N=C/c1ccccc1Cl)c1[nH]c2ccc(Br)cc2c1-c1ccccc1 | 6.8 | -1.6 | -142.5 | -3.8 | 3.0 | 18.6 | x | x
CC1(C)Oc2cc3oc(=O)ccc3cc2C[C@@H]1O | 14.4 | 3.7 | 0.0 | 2.6 | 64.8* | x | 104.8* | 106.9*
O=C(Nc1nc2ccc(S(=O)(=O)N3CCCCC3)cc2s1)c1ccncc1 | 26.9 | 0.2 | -6.4 | -1.4 | 0.1 | -1.3 | x | x
Cc1csc(NC(=O)c2ccccc2O)n1 | 20.9 | -2.1 | 1.7 | -0.1 | 66.3* | 1.7 | 99.2* | 84.7*
CCCc1cc(=O)[nH]c(SCC(=O)N(CC)c2c(N)n(Cc3ccccc3)c(=O)[nH]c2=O)n1 | -7.1 | 2.8 | 4.2 | -10.8 | 0.6 | -2.7 | x | x
Cc1ccc(C(=O)N/C(=C/c2ccc(-c3cc(C(F)(F)F)ccc3Cl)o2)C(=O)NCc2cccnc2)cc1 | 29.7 | 0.5 | -28.5 | 18.6 | 4.7 | x | x | x
Cc1ccn2cc(-c3cnoc3C)nc2c1 | -8.1 | -2.8 | 2.0 | -9.4 | 31.4* | 0.0 | 15.2 | 0.3

Compound activity as filed in PubChem.
